# Article PMC7862700, “An all-to-all approach to the identification of sequence-specific readers for epigenetic DNA modifications on cytosine”
# What was measured:
# Assay in all cases: DAPPL (digital affinity profiling via proximity ligation, sequencing); 10 mM Tris-HCl pH 7.5, 50 mM NaCl, 1 mM DTT, 4% glycerol, room temperature, 30 min; GST-TFs on glutathione beads, 16-mer random dsDNA library, 0.1% formaldehyde crosslink after washing; high values mean tight binding
# [1] = molecular target: T1, FLI1 (Homo sapiens, UniProt Q01543 1-452); conditions: protein: recombinant; tags: N-terminal GST; dsDNA, one strand shown
# T1 sequence: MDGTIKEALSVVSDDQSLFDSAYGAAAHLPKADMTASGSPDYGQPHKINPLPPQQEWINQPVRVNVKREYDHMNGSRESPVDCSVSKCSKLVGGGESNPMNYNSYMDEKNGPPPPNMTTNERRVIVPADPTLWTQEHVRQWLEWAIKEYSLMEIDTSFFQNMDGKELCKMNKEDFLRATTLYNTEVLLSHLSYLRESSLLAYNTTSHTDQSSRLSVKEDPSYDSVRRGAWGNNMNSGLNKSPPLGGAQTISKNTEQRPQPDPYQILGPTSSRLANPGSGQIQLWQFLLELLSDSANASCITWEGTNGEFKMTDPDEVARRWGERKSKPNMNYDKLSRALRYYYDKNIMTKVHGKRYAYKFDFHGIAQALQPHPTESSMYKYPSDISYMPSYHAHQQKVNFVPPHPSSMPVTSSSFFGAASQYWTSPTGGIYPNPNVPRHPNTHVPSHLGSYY
# Summary of the method: (§1)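 Pools were built from human transcription factors expressed in yeast as GST fusions, captured on glutathione beads and DNA-barcoded, along with a tag-only sample. Incubation with 200 nmole of a 16-mer random double-stranded DNA library lasted 30 min at room temperature in Tris/NaCl/DTT/glycerol buffer, and was followed by washing, 0.1% formaldehyde crosslinking, proximity ligation, PCR amplification and Illumina NextSeq500 sequencing. Binding signal is the quotient of each hexamer's read frequency for a factor and its frequency for the tag-only sample.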
# [2] = molecular target: T2, ELK1 (Homo sapiens, UniProt P19419 1-428); conditions: protein: recombinant; tags: N-terminal GST; dsDNA, one strand shown
# T2 sequence: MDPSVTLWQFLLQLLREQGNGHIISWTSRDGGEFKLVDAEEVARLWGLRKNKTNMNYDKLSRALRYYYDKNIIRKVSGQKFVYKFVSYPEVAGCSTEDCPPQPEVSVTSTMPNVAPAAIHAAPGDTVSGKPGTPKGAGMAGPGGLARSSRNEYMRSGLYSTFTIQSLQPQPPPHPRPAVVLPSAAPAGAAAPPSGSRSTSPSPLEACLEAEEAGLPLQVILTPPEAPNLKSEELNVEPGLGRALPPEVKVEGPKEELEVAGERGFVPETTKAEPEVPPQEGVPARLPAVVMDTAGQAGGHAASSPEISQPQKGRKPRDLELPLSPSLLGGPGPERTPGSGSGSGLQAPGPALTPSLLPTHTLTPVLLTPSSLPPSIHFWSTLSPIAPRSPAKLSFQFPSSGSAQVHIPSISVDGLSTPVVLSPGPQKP
# Summary of the method: as §1
# [3] = molecular target: T3, GABPA (Homo sapiens, UniProt Q06546 1-454); conditions: protein: recombinant; tags: N-terminal GST; dsDNA, one strand shown
# T3 sequence: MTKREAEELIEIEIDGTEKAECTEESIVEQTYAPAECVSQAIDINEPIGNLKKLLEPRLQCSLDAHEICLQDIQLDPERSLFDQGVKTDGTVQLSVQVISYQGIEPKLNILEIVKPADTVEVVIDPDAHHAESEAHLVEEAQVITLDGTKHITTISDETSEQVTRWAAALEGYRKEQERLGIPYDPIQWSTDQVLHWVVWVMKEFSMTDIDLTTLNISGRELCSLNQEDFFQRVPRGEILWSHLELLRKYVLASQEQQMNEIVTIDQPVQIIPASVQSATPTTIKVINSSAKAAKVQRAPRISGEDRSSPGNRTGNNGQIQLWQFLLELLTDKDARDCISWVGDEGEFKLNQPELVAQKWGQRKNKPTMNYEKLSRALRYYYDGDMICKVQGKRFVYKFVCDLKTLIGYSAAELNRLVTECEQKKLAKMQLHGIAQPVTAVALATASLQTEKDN
# Summary of the method: as §1
# [4] = molecular target: T4, ERG (Homo sapiens, UniProt P11308 1-479); conditions: protein: recombinant; tags: N-terminal GST; dsDNA, one strand shown
# T4 sequence: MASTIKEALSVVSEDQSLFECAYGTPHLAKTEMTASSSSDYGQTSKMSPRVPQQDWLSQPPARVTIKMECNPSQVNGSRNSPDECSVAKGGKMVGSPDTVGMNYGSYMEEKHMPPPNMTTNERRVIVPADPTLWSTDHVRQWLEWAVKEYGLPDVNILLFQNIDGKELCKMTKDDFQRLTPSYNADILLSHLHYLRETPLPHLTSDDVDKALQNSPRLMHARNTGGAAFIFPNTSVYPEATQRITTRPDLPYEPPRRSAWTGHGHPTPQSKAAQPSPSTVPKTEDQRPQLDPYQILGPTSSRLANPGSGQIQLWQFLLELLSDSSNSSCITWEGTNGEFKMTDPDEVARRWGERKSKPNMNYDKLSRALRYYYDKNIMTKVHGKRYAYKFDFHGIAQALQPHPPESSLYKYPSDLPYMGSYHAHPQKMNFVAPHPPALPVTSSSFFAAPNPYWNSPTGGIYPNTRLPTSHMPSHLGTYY
# Summary of the method: as §1
# [5] = molecular target: ELF1 (Homo sapiens, UniProt P32519 1-619); conditions: protein: recombinant; tags: N-terminal GST; dsDNA, one strand shown
# Chain of ELF1 (P32519 whole entry): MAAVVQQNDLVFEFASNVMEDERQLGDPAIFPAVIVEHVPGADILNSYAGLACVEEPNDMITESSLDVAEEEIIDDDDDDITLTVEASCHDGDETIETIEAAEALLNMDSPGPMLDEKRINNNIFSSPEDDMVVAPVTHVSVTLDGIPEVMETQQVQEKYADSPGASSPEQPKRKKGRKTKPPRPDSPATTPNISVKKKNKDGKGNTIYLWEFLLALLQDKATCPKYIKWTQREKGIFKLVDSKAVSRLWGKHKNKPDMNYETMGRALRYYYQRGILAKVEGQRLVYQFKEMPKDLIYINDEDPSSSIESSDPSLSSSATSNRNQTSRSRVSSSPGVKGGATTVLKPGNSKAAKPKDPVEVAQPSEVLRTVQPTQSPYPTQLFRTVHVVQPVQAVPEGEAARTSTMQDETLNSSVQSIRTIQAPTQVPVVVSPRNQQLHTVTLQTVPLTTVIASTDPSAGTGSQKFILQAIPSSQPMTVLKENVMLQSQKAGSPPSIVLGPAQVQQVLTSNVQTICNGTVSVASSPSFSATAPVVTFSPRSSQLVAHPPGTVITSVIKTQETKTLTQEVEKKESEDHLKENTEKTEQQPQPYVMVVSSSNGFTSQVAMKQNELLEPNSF
# Summary of the method: as §1
# [6] = molecular target: T5, EHF (Homo sapiens, UniProt Q9NZC4 1-300); conditions: protein: recombinant; tags: N-terminal GST; dsDNA, one strand shown
# T5 sequence: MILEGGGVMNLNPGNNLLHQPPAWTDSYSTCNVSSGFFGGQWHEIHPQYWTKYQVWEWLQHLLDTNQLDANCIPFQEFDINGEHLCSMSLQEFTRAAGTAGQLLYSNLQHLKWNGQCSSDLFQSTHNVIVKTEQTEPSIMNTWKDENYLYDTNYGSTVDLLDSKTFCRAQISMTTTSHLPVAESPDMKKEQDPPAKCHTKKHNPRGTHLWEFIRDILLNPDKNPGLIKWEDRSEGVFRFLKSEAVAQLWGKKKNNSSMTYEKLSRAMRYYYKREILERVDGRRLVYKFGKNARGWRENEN
# Summary of the method: as §1
# [7] = molecular target: SPI1 (Homo sapiens, UniProt P17947 1-270); conditions: protein: recombinant; tags: N-terminal GST; dsDNA, one strand shown
# Summary of the method: as §1
# [8] = molecular target: SPIB (Homo sapiens, UniProt Q01892 1-262); conditions: protein: recombinant; tags: N-terminal GST; dsDNA, one strand shown
# Chain of SPIB (Q01892 whole entry): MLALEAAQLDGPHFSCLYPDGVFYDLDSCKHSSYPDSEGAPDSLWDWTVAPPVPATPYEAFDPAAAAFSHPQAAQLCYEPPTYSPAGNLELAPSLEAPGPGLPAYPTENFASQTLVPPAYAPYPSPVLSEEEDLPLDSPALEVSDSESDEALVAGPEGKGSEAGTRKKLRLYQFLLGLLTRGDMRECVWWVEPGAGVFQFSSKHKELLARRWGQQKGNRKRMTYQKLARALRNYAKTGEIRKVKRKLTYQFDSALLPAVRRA
# Summary of the method: as §1
# [9] = molecular target: T6, ELK3 (Homo sapiens, UniProt P41970 1-407); conditions: protein: recombinant; tags: N-terminal GST; dsDNA, one strand shown
# T6 sequence: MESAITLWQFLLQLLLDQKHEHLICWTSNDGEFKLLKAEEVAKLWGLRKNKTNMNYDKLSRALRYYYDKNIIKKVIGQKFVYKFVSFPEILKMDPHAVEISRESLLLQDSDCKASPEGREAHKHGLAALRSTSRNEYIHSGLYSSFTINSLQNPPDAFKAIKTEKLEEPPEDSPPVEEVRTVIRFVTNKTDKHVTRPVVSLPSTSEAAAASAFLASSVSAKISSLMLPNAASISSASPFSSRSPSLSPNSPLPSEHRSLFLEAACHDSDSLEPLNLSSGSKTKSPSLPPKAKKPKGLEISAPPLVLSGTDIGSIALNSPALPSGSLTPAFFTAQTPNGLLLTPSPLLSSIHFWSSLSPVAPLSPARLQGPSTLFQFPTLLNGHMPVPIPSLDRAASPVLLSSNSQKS
# Summary of the method: as §1
# [10] = molecular target: T7, FEV (Homo sapiens, UniProt Q99581 1-238); conditions: protein: recombinant; tags: N-terminal GST; dsDNA, one strand shown
# T7 sequence: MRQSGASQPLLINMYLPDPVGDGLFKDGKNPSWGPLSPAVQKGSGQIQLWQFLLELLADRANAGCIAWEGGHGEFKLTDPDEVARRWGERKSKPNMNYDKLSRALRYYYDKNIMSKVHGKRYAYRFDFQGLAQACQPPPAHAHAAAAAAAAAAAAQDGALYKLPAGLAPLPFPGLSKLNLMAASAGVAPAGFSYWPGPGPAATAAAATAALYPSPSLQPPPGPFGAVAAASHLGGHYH
# Summary of the method: as §1
# [11] = molecular target: ETV5 (Homo sapiens, UniProt P41161 1-510); conditions: protein: recombinant; tags: N-terminal GST; dsDNA, one strand shown
# Chain of ETV5 (P41161 whole entry): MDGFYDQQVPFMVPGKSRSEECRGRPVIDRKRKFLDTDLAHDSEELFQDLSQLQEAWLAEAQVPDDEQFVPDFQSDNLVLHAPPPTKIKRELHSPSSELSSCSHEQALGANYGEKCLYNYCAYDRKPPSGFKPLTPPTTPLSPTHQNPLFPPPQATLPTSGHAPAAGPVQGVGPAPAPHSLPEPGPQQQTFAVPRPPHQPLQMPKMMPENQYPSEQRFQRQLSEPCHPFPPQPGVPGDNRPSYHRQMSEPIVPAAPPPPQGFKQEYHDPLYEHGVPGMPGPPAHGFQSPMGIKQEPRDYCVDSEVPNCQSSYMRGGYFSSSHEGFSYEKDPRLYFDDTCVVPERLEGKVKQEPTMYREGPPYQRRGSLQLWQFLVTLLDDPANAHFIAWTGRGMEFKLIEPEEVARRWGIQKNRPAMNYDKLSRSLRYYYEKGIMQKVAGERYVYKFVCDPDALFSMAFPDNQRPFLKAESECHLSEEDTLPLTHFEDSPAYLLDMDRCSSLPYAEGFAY
# Summary of the method: as §1
# [12] = molecular target: HSF1 (Homo sapiens, UniProt Q00613 1-529); conditions: protein: recombinant; tags: N-terminal GST; chain copies: 3; dsDNA, one strand shown
# Chain of HSF1 (Q00613 whole entry): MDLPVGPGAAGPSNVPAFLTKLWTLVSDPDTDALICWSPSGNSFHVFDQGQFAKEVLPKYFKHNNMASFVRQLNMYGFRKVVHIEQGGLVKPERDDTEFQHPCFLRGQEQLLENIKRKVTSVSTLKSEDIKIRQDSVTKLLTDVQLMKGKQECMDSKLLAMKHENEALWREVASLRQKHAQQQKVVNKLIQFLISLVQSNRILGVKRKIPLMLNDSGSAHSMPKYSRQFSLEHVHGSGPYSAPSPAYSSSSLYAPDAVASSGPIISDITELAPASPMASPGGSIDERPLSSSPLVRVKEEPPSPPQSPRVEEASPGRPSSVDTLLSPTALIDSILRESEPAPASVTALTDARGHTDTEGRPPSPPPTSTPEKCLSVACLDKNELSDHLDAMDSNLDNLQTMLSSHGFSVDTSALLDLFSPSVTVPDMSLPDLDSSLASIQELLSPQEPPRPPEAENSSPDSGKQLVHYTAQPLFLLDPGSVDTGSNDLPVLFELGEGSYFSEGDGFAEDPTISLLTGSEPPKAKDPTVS
# Summary of the method: as §1
# [13] = molecular target: T8, SPIC (Homo sapiens, UniProt Q8N5J4 1-248); conditions: protein: recombinant; tags: N-terminal GST; dsDNA, one strand shown
# T8 sequence: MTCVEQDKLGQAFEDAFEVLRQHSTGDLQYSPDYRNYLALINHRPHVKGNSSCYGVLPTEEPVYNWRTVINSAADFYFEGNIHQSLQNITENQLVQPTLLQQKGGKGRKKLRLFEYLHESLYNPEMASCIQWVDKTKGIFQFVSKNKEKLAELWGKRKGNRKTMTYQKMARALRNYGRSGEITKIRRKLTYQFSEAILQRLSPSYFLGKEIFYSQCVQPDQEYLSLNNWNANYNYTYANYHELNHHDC
# Summary of the method: as §1
# [14] = molecular target: ELF4 (Homo sapiens, UniProt Q99607 1-663); conditions: protein: recombinant; tags: N-terminal GST; dsDNA, one strand shown
# Chain of ELF4 (Q99607 whole entry): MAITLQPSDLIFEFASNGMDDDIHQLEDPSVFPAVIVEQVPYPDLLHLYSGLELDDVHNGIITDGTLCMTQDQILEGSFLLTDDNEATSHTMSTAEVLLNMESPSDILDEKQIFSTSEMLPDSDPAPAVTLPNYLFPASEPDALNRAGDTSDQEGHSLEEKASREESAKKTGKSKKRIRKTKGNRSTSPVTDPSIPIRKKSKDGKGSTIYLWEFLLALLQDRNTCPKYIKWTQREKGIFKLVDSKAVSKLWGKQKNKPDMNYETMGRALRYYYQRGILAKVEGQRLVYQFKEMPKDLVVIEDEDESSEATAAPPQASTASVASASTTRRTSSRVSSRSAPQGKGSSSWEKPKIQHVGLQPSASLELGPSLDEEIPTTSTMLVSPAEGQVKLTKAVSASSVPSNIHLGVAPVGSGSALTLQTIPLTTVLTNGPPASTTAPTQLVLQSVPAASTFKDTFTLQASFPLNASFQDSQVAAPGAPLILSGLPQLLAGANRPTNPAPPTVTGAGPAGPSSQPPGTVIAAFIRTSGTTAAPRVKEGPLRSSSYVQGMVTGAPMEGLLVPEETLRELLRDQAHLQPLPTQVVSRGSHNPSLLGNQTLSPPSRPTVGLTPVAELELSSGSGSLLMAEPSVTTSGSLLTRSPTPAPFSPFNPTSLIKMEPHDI
# Summary of the method: as §1
# [15] = molecular target: T9, ELK4 (Homo sapiens, UniProt P28324-2 1-405); conditions: protein: recombinant; tags: N-terminal GST; dsDNA, one strand shown
# T9 sequence: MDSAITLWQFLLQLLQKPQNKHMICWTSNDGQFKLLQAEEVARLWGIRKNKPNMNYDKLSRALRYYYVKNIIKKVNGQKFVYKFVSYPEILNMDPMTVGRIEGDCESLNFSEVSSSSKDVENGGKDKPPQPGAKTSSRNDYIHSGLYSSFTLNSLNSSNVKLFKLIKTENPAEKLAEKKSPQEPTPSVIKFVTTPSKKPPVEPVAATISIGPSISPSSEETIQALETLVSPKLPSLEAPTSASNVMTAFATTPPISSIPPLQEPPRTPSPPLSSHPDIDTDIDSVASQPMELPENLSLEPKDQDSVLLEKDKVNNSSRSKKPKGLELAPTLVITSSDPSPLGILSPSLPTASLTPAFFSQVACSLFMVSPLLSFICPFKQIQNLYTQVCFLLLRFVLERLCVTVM
# Summary of the method: as §1
# [16] = molecular target: T10, ETV2 (Homo sapiens, UniProt O00321 1-342); conditions: protein: recombinant; tags: N-terminal GST; dsDNA, one strand shown
# T10 sequence: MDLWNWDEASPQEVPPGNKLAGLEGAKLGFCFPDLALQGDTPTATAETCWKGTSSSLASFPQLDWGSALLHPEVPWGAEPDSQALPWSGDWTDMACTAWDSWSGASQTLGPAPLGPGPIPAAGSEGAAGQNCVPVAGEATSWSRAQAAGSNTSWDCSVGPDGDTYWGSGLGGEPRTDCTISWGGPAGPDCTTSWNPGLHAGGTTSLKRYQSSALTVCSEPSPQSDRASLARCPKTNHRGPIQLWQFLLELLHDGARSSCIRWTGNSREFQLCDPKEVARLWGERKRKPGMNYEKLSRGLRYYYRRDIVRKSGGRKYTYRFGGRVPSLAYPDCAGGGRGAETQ
# Summary of the method: as §1
# [17] = molecular target: T11, ELF3 (Homo sapiens, UniProt P78545 1-371); conditions: protein: recombinant; tags: N-terminal GST; dsDNA, one strand shown
# T11 sequence: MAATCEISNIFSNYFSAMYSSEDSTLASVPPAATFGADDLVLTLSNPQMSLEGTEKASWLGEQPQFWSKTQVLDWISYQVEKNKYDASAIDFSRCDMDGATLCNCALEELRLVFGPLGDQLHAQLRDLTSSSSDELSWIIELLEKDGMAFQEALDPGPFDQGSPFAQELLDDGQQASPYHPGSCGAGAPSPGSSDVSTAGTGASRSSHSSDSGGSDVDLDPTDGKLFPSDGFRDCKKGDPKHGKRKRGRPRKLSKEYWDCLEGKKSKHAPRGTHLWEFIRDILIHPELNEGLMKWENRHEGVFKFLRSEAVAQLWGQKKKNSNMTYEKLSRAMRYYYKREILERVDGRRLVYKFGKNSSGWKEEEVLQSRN
# Summary of the method: as §1
# [18] = molecular target: ETV1 (Homo sapiens, UniProt P50549 1-477); conditions: protein: recombinant; tags: N-terminal GST; dsDNA, one strand shown
# Chain of ETV1 (P50549 whole entry): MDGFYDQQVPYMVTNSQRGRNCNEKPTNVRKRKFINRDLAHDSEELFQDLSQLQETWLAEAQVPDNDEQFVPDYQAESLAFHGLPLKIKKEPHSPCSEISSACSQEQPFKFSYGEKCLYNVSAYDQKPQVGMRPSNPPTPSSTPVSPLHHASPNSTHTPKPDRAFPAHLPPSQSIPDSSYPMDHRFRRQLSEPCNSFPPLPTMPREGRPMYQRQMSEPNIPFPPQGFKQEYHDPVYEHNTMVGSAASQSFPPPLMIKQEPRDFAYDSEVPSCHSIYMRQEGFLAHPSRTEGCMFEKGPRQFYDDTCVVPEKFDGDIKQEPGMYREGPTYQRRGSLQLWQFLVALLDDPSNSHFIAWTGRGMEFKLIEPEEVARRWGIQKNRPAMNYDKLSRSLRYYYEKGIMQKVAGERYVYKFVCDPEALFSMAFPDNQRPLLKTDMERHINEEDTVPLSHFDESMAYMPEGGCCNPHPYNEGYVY
# Summary of the method: as §1
sequence,measurement,setting,value
CACGAC,binding signal,[1],"1.27 fold enrichment (6-mer frequency, TF over GST control)"
same,binding signal,[2],"1.29 fold enrichment (6-mer frequency, TF over GST control)"
same,binding signal,[3],"1.33 fold enrichment (6-mer frequency, TF over GST control)"
same,binding signal,[4],"1.22 fold enrichment (6-mer frequency, TF over GST control)"
same,binding signal,[5],"1.21 fold enrichment (6-mer frequency, TF over GST control)"
same,binding signal,[6],"1.28 fold enrichment (6-mer frequency, TF over GST control)"
same,binding signal,[7],"1.14 fold enrichment (6-mer frequency, TF over GST control)"
same,binding signal,[8],"1.23 fold enrichment (6-mer frequency, TF over GST control)"
same,binding signal,[9],"1.29 fold enrichment (6-mer frequency, TF over GST control)"
same,binding signal,[10],"1.29 fold enrichment (6-mer frequency, TF over GST control)"
same,binding signal,[11],"1.28 fold enrichment (6-mer frequency, TF over GST control)"
same,binding signal,[12],"1.05 fold enrichment (6-mer frequency, TF over GST control)"
same,binding signal,[13],"1.26 fold enrichment (6-mer frequency, TF over GST control)"
same,binding signal,[14],"1.35 fold enrichment (6-mer frequency, TF over GST control)"
same,binding signal,[15],"1.53 fold enrichment (6-mer frequency, TF over GST control)"
same,binding signal,[16],"1.34 fold enrichment (6-mer frequency, TF over GST control)"
same,binding signal,[17],"1.32 fold enrichment (6-mer frequency, TF over GST control)"
same,binding signal,[18],"1.15 fold enrichment (6-mer frequency, TF over GST control)"
